Assay results reported in PubChem BioAssay (NCATS).
Activity calls are given as the source filed them.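 Rule for the calls: active = compounds whose dose series gives a full or clear partial fitted curve of increased nuclear translocation; inconclusive = weak partial curve or effect only at the top dose; inactive = no dose-dependent translocation response.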

Biological target: Glucocorticoid receptor (Homo sapiens) (UniProt P04150)
Experiment: GR-GFP Redistribution (AID 450)
Conditions: U2OS GR-GFP nuclear translocation, laser cytometry, 2 h
Source text: NIH Molecular Libraries Screening Centers Network [MLSCN]
NIH Chemical Genomics Center [NCGC]
The glucocorticoid receptor (GR) Redistribution assay (BioImage) enables the visualization of GR cytoplasmic to nuclear translocation by the use of a GR-GFP fusion. GR is normally cytosolic, however ligands such as dexamethasone, cause nuclear translocation where the protein binds to response elements and interacts with various co-factors to modulate transcription. Because both functional agonists and antagonists can induce nuclear translocation, this assay can detect ligands regardless of their effects on gene expression. GR-GFP expressing U20S cells were used here. Dexamethasone was the positive control for translocation and data normalization. Detection of nuclear translocation was performed in 1536-well plates using the Acumen laser scanning plate cytometer (TTP LabTech). Validation of this assay and a detailed protocol have been described.
NCGC Assay Protocol Summary:
GR-GFP U2OS cells were maintained in DMEM with Glutamax and high glucose, 1% v/v penicillin-streptomycin, and 0.5 mg/mL Geneticin. For cell culture, 10% […] fetal bovine serum (FBS) was used (Invitrogen #26140-079). For cell plating 10% dextran, charcoal-stripped FBS (Hyclone SH30068.03) was used. U2OS cells were trypsin treated, suspended in medium, and passed through a 40 um basket filter. The cells were seeded at 600 cells/5 uL/well into clear-bottom black sided 1536-well plates and incubated for approximately 20 hrs, 37degC, 5%, CO2 in a tissue culture incubator. Twenty-three nL of compound was delivered by pin tool and the plates were incubated as above for 2 hrs. The compounds were tested as a 7-point titration ranging from 46 uM to 0.6 nM. The cells were fixed using the Kalypsys Washer/Dispenser station. The fixing protocol involved aspiration of the cell media, addition of 6 uL/well of PBS, aspiration of PBS, addition of 5uL/well of 100% methanol, aspiration of methanol, and addition of 3 uL/well PBS with 1.5 uM propidium iodide (PI). The plates were read by the Acumen Explorer using a 1 x 8 um scan of the whole well area. PI fluorescence triggered the collection of PI and GFP signals. A nuclei population was defined by a 10 to 100 um width and depth filter that eliminated small and large fluorescent particles. Two subpopulations of nuclei were then defined by peak intensity of GFP fluorescence to obtain translocated and untranslocated objects. The number of translocated objects was used for data normalization.
Keywords: NIH Roadmap, MLSCN, MLI, MLSMR, sOGT, qHTS, NCGC
Potency is the fitted concentration of half-maximal effect.

Sequence of Glucocorticoid receptor (Homo sapiens) (P04150 whole entry, looked up): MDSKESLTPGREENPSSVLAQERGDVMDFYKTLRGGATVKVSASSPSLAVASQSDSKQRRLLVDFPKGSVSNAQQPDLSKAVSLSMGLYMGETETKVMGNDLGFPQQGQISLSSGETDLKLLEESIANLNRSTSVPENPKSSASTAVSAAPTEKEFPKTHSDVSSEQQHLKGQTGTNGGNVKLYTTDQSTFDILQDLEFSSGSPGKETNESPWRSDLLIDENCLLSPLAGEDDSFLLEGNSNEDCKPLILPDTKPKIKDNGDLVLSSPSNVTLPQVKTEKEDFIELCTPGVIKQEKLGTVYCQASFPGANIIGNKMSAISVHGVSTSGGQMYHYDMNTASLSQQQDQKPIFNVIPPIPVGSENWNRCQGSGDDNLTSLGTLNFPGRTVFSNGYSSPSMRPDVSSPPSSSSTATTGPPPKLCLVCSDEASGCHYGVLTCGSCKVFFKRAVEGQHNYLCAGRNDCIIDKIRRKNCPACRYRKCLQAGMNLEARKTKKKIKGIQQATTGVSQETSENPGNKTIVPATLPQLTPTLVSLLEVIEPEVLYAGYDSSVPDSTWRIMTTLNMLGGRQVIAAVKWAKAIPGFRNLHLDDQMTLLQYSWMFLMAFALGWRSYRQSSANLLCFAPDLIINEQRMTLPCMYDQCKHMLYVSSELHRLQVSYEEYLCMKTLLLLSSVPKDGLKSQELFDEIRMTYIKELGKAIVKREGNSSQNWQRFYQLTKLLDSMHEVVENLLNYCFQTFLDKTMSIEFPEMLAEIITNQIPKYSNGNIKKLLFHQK

Row | SMILES | Potency
1 | Nc1nc(N)c(Cn2ccnc2)c(=O)[nH]1 | > 46 µM (inactive)
2 | CC[C@@H]1CN2CCc3cc(OC)c(OC)cc3[C@H]2C[C@@H]1C[C@@H]1NCCc2cc(O)c(OC)cc21 | > 20.6 µM (inactive)
3 | CC[C@H]1CN2CCc3cc(OC)c(OC)cc3[C@H]2C[C@@H]1C[C@H]1NCCc2c1[nH]c1ccc(O)cc21 | > 46 µM (inactive)
4 | C=CCN1CC[C@]23c4c5ccc(O)c4O[C@@H]2/C(=N/NC(=O)c2ccccc2)CC[C@@]3(O)[C@H]1C5 | > 46 µM (inactive)
5 | CN[C@H]1[C@H](C)O[C@@H](O[C@@H]2C/C=C(/C)C/C(C)=C\C=C/CC[C@@H](C)CNC(=O)/C=C\C=C/[C@H]2C)C[C@@H]1O | > 46 µM (inactive)
6 | c1ccc2c(c1)Sc1ccccc1N2C[C@H]1CN2CCC1CC2 | > 46 µM (inactive)
7 | C1C[C@@H]2CN(CCCN3CCOCC3)[C@@H](C1)O2 | > 46 µM (inactive)
8 | O=C(O)C(O)(c1ccc(-c2ccccc2)cc1)c1ccc(-c2ccccc2)cc1 | > 46 µM (inactive)
9 | C[C@@]12CC[C@H](O)C[C@@H]1CC[C@@H]1[C@@H]2CC[C@@]2(C)[C@@H](C3=CC(=O)OC3)[C@H](O)C[C@]12O | > 46 µM (inactive)
10 | N[C@H](Cn1cc(I)c(=O)[nH]c1=O)C(=O)O | > 46 µM (inactive)
11 | O=C(O)C[C@H]1NCc2cc3ccccc3nc21 | > 46 µM (inactive)
12 | N#CS.N=C=S.N=C=S.[Cu].[NH2-].[NH2-].[NH2-].[NH2-].c1ccc2ncccc2c1 | > 46 µM (inactive)
13 | CCNCCC1(CC)C(=O)NC(=O)NC1=O | > 46 µM (inactive)
14 | O=S(=O)(Nc1nccs1)c1ccc([As](=O)(O)O)cc1 | > 46 µM (inactive)
15 | C[C@@H](O)CN(CCN(C[C@@H](C)O)C[C@@H](C)O)C[C@@H](C)O.O=[N+]([O-])O.[Cu] | > 46 µM (inactive)
16 | N[C@H](Cn1ccc(=O)[nH]c1=O)C(=O)O | > 46 µM (inactive)
17 | COC(=O)[C@H]1C(=O)[C@H](C(=O)OC)[C@@H]2CC[C@H]1N2C | > 46 µM (inactive)
18 | Cc1cc[c]([Sb]2[O][C@H]([C@H](O)[C@H](O)C(=O)O)[C@@H](CO)[O]2)cc1 | > 46 µM (inactive)
19 | N[C@@H](Cc1c[nH]c2cc([N+](=O)[O-])ccc12)C(=O)O | > 46 µM (inactive)
20 | C[N+]1(C)C2CC(OC(=O)C(CO)c3ccccc3)CC1[C@@H]1O[C@H]21 (stereo not given in full) | > 46 µM (inactive)

Row | SMILES | Potency
21 | O=C(O)[C@@H](O)[C@@H](O)[C@@H]1[O][Sb][O][C@@H]1CO | > 46 µM (inactive)
22 | O=[As](O)(O)c1ccc(NCc2ccccc2)cc1 | > 46 µM (inactive)
23 | O=C(O)[C@@H]1[C@H](C(=O)O)[C@]2(Cl)C(Cl)=C(Cl)[C@@]1(Cl)C2(Cl)Cl | > 46 µM (inactive)
24 | CC(C)C[C@H](NP(=O)(O)O[C@@H]1O[C@@H](C)[C@@H](O)[C@@H](O)[C@H]1O)C(=O)N[C@@H](Cc1c[nH]c2ccccc12)C(=O)O | > 46 µM (inactive)
25 | O=C(O)CN1C(=O)CN=C(c2ccccn2)c2cc(Cl)ccc21 | > 46 µM (inactive)
26 | CCN(CC)c1ncnc2c1ncn2[C@@H]1O[C@@H](COP(=O)(O)OP(=O)(O)C(Br)(Br)P(=O)(O)O)[C@H](O)[C@@H]1O | > 46 µM (inactive)
27 | CN(C)[C@@H]1C(=O)C(C(N)=O)=C(O)[C@]2(O)C(=O)C3=C(O)c4c(O)cccc4[C@](C)(O)[C@H]3C[C@@H]12 | > 46 µM (inactive)
28 | O=C(O)[C@H](Cc1cnc[nH]1)N1C(=O)c2ccccc2C1=O | > 46 µM (inactive)
29 | CSc1ccc2c(c1)c(CCN)c(C)n2Cc1ccccc1Cl | > 46 µM (inactive)
30 | C[C@]12CN(CC[N+](C)(C)C)C[C@]1(C)[C@@H]1CC[C@@H]2O1 | > 46 µM (inactive)
31 | Cc1ccc(OP(=O)(Oc2ccc(C)cc2)N2C=Cc3ccccc3[C@H]2C#N)cc1 | > 46 µM (inactive)
32 | N[C@@H](CP(=O)(O)O)C(=O)O | > 46 µM (inactive)
33 | c1cncc(CNCCN2CCNCC2)c1 | > 46 µM (inactive)
34 | C[C@]12CC[C@@H]3[C@H](CCC4=CC(=O)CC[C@]43C)[C@]1(O)CC[C@@]2(O)C(=O)CO | 0.822 µM (active)
35 | Cc1ccc(O)cc1 (tested in a mixture with another compound) | > 46 µM (inactive)
36 | CC1(C)CCC(C)(C)c2c1ccc(O)c2Cc1c(O)ccc2c1C(C)(C)CCC2(C)C | > 46 µM (inactive)
37 | N[C@H](Cc1ccc(N(CCCl)CCCl)cc1)C(=O)O | > 46 µM (inactive)
38 | O=C(Nc1ccc([As](=O)(O)O)cc1)Nc1cccc(Cl)c1Cl | > 46 µM (inactive)
39 | C(=NCCN1CCOCC1)=NC1CCCCC1 | > 46 µM (inactive)
40 | C[C@@](Br)(C(=O)O)[C@H](Br)C(=O)O | > 46 µM (inactive)
